Source: PubChem BioAssay (University of Kansas High Throughput Screening Laboratory)
Pf apPOL inh = Pf-apPOL DNA polymerase inhibition | Recombinant Pf-apPOL, molecular beacon fluorescence, 1.5 h | inhibition, % at 10 µM | 210,000 tested, 0.25% active | AID 1794808
mHTT CaM bind = disrupts binding of mutant huntingtin to calmodulin | P42858 | AlphaScreen His-mHTT/GST-CaM binding, luminescence | inhibition, % at 15 µM | 190,000 tested, 3.6% active
A number is an active result; n = inactive; x = not tested or not shown; ! = not active in a repeat. Rows were chosen to be rich in hits. Some 3.5% of all compounds tested hit in one or more screens of this group. Cut-off read from the data, not from the text of the source: active = inhibition above about 50%; inactive = the rest.

SMILES	Pf apPOL inh	mHTT CaM bind
COc1ccccc1Oc1coc2c3c(ccc2c1=O)OCN(CC1CCCO1)C3 (stereo unspecified)	n	n
O=C(Nc1c2c(nn1-c1ccccc1)CSC2)c1ccco1	n	77.0
CN(C)C(=O)c1ccc(-c2noc(C3CCC3)n2)cc1	n	n
CCCOc1ccc(C(=O)Nc2ccc(N3CCCC3)cc2)cc1	n	n
O=C(CCC1CCCN(C(=O)Nc2cccc(F)c2)C1)N1CCN(c2ccccc2)CC1 (stereo unspecified)	n	50.3
O=C1C(NS(=O)(=O)c2ccccc2)=CC(=NS(=O)(=O)c2ccc(F)cc2)c2ccccc21	n	n
Cc1cccc(N2CCN(C(=O)C3CCN(c4cncnc4N(C)C)CC3)CC2)c1C	n	52
C=CCN1C(=O)/C(=C/c2ccc(O)cc2)SC1=Nc1ccccc1	n	78
CC(Nc1ccc(Cl)cc1N)c1ccccc1 (stereo unspecified)	n	98
COc1ccccc1C(=O)N1CCCC(c2ccnc(Nc3ccccc3C)n2)C1 (stereo unspecified)	n	52.0
CN(C)c1ccc(C2NC(=O)c3c(sc4c3CCCC4)N2)cc1 (stereo unspecified)	n	n
CN(C)C(=O)c1cccc2c1NC(c1ccc(Cl)cc1Cl)C1CC=CC21 (stereo unspecified)	n	n
Cc1nn(CCCC(=O)Nc2ccc(Cl)cc2Cl)c(C)c1[N+](=O)[O-]	n	n
CN1CCN(Cc2c(O)ccc3c2OC(=Cc2cccc(Br)c2)C3=O)CC1	n	n
CNC(=O)N1CCCC(c2cccc(C(=O)N(C)Cc3ccccc3)c2)C1 (stereo unspecified)	n	n
O=C(O)Cc1c[nH]c2ccccc12	n	n
Cc1nn(C)c(C)c1Sc1ccc(Br)cc1	n	60!
O=C(COc1ccccc1[N+](=O)[O-])Nc1ccc(Cl)cn1	n	n
CCc1ccc(NC(=O)N2CCC(n3c(-c4ccco4)nc4cccnc43)C2)cc1 (stereo unspecified)	n	51
COc1ccc(CN2CCc3c([nH]c4ccccc34)C2)cc1C	n	n
Nc1nc(NC(=O)c2ccc([N+](=O)[O-])cc2)nn1-c1ccccc1	n	n
CCCCN1CCN(C(=O)C2CC(=O)N(CCc3ccccc3)C2)CC1 (stereo unspecified)	n	n
O=C1c2ccccc2-c2onc3c(Br)cc(Br)c1c23	n	n
O=C(O)COc1ccc(/C=C2\C(=O)NC(=O)N(c3ccc(F)cc3)C2=O)cc1Br	n	n
CCS(=O)(=O)c1ccc(CC(=O)Nc2nnc(-c3ccccc3Cl)o2)cc1	n	68.2
SMILES	Pf apPOL inh	mHTT CaM bind
COc1ccc(C(Nc2cccc(C)n2)c2ccc3ccc(C)nc3c2O)cc1C (stereo unspecified)	n	89
COc1cccc(CNC(=O)C2CCCN(C(=O)c3ccccc3Cl)C2)c1OC (stereo unspecified)	n	n
Cn1cccc1C1CC(c2ccc(F)cc2)=NN1C(=O)CN1CCCCC1 (stereo unspecified)	n	70
CCN(C)c1cc2c(c3c1ccn3C)C1CCC2C1 (stereo unspecified)	n	53
CCC(=O)Nc1ccc(S(=O)(=O)NCCC2CCN(C(=O)c3ccccc3)CC2)cc1	n	n
CSc1ccc(C=Nc2ccccn2)cc1	x	n
COCCOCC(=O)N1c2ccccc2C(C)(c2ccc(Cl)cc2)CC1(C)C (stereo unspecified)	n	n
Cc1noc(CNC(=O)COc2cccc3c2OC(C)(C)C3)n1	n	n
Nc1nc2ccccc2n1CCOc1ccc(Br)cc1	n	73
COc1ccccc1NC(=O)C1=C(C)Nc2nc3ccccc3n2C1c1ccc(Cl)cc1 (stereo unspecified)	n	51
Cc1ccc(C(Nc2cccc(C)n2)c2ccc3cccnc3c2O)cc1 (stereo unspecified)	n	98.0
CCOc1ccc(C2Oc3c(cc(Br)cc3OC)C=C2[N+](=O)[O-])cc1OCC (stereo unspecified)	n	62
O=C(c1ccsc1)N1CCN(CCNC(=O)C2(c3ccccc3)CCOCC2)CC1	n	n
CC1=C(C(=O)Nc2cccc(C)c2C)C(c2ccc(Cl)cc2Cl)NC(=O)N1 (stereo unspecified)	n	n
O=C(NCCc1ccc(N2CCCC2)cc1)C1CC1	n	n
N#Cc1ccccc1Nc1sc(C(=O)c2ccccc2)c(N)c1C(N)=O	n	n
CC(=O)c1cccc(Nc2nc(-c3ccccn3)cs2)c1	n	86.4
COc1cccc(C(c2c(C)[nH][nH]c2=O)c2c(C)[nH][nH]c2=O)c1OC	n	n
COc1cc(C)c(CN2CCc3c([nH]c4ccccc34)C2)cc1C	n	100
COc1cc(Sc2ccccc2[N+](=O)[O-])ccc1N	n	55
Cc1ccc(C(=O)Nc2cccn3nc(C(C)C)nc23)cc1	n	n
COc1ccccc1CNC(=S)NCCO	n	x
O=C(Cc1cccs1)N1CCCC(c2ccnc(Nc3ccc(F)cc3)n2)C1 (stereo unspecified)	n	53.4
Cc1oc(N=Cc2cn(Cc3ccccc3)c3ccccc23)c(C#N)c1C	n	n
CC1=C(C(=O)Nc2ccccn2)C(c2cc(C)sc2C)C2=C(CC(C)(C)CC2=O)N1 (stereo unspecified)	n	n
SMILES	Pf apPOL inh	mHTT CaM bind
COc1ccc(-c2c3c(=O)n(C)c(=O)n(C)c3cn2-c2ccccc2OC)cc1	78	n
O=[N+]([O-])c1ccc(O)c(C2=NNC(c3ccc(Cl)cc3)C2)c1 (stereo unspecified)	n	55
CC(C)C(=O)NCCc1csc(C2CCN(C(=O)Nc3ccc(F)cc3)CC2)n1	n	n
CCOc1ccc(-n2ccn3cc(-c4ccc(C)cc4C)nc3c2=O)cc1	n	n
CCCNc1cc(N2CCC(CCC(=O)Nc3ccccc3C)CC2)ncn1	n	n
Cc1nc(C)c2c(n1)N(CC1CCCO1)C(=O)CC2 (stereo unspecified)	n	n
O=C(Cc1ccccc1F)Nc1cc(-c2ccccn2)no1	n	n
COc1ccc(/C=C/C2=NC(=C\c3ccc(OC)c(OC)c3)/C(=O)O2)cc1	n	n
Cc1ccc(CN2CCc3c(cc(C(=O)Nc4ccc(N5CCOCC5)cc4)n3C)C2)cc1	n	n
COc1ccccc1N1COc2cc(C)c(Cl)c(C)c2C1	n	100
Cc1ccc2ccc(C(Nc3ccccn3)c3cccc(O)c3)c(O)c2n1 (stereo unspecified)	n	76
CN=C(NOCc1ccc(Cl)cc1Cl)c1nonc1N	n	n
N=C1S/C(=C\c2ccccc2)C(=O)N1c1ccc(F)cc1	n	n
O=c1c2c([nH]c3ccccc13)CCCC2	n	x
O=[N+]([O-])c1ccc(Nc2ccc(F)cc2)cc1	n	x
CCn1cc(CC(=O)N2CCN(c3ccccc3)CC2)c2cccnc21	n	n
CCSc1nnc(NC(=O)CSc2nnc(CNC(=O)c3ccco3)o2)s1	n	n
COc1ccccc1CCC(=O)N1CC(C)C(c2nc(-c3cccnc3)no2)C1 (stereo unspecified)	n	n
O=C(Cc1ccc(-n2c(=O)[nH]c3ccsc3c2=O)cc1)NCc1ccccc1Cl	n	n
COc1ccc(-n2nc(C(=O)O)c3ccccc3c2=O)cc1Cl	n	n
O=C(Nc1cccc(-c2nc3ccccc3[nH]2)c1)c1ccc([N+](=O)[O-])cc1	n	84.0!
